Bioassay records as filed in PubChem BioAssay.
Only some compounds are listed: those with a hit (about 3.6% of all), similar ones and a draw of the others.
ERa SRC1 pot: ER-alpha (human) coactivator binding potentiation; P03372; TR-FRET ERalpha-LBD/SRC-Cy5 coactivator binding, 2 h; 100 = basal binding, no effect; coactivator binding (% of control), % at 25.6 µM; 1.3% of 86,000 active; AID 639; in the data active = activity above about 200%;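 note: binding measured in presence of low estradiol as agonist stimulus; 0% = peptide alone without receptor and 100% = receptor with peptide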
Target sequence (P03372 whole entry, looked up, the tested form may be a part): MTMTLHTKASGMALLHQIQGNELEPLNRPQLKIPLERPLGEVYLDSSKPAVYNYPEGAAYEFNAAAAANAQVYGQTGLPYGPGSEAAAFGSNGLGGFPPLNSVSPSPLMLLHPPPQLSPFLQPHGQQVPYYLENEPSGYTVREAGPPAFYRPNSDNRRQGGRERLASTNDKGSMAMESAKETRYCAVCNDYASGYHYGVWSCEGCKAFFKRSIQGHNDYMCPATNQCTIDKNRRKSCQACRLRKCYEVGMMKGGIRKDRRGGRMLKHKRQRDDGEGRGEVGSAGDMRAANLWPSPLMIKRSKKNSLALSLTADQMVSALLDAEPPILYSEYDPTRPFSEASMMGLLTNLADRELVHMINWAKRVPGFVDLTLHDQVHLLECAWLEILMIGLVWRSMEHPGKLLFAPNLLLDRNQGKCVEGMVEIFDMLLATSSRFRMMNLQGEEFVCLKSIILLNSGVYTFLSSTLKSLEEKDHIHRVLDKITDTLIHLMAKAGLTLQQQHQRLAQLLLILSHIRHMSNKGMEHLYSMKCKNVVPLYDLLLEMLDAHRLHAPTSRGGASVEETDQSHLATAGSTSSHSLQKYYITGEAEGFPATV
ERa SRC1 inh: blocks coactivator binding to human estrogen receptor alpha. P03372. TR-FRET ER-alpha LBD / SRC-1 peptide, estradiol-bound. inhibition, % at 25.6 µM. 1.7% of 86,000 active; in the data active = inhibition above about 50%;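 note: 0% = receptor plus peptide control and 100% = peptide only without receptor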
IL1B NFkB inh: blocks IL-1B driven NFkB nuclear translocation in HUVEC cells; HUVEC IL-1B NFkB p65 nuclear translocation imaging; inhibition, % at 2 µM; 0.43% of 94,000 active;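 active = inhibition above about 30% together with a positive call from visual inspection of the well image, limit read from the data; inconclusive = inhibition above a set limit but visual check negative; inactive = inhibition not above a set limit, visual check negative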;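 note: nuclear over cytoplasmic p65 intensity ratio measured by imaging; 0% = IL-1B stimulated DMSO wells and 100% = unstimulated DMSO wells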
HUVEC tox IL1B: HUVEC cytotoxicity counter-screen, IL-1B stimulated; HUVEC cell count loss, Hoechst imaging; cell count reduction, % at 2 µM; AID 845; 0.41% of 94,000 active;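 active = cell count reduction more than 3 SD above the screen-wide mean, cut at about 70% in these data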;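 note: normalized per plate to untreated control cells as the no-loss baseline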
NFkB transloc pot: enhances IL-1B driven NFkB nuclear translocation. HUVEC IL-1B NFkB p65 nuclear translocation imaging. activation, % at 2 µM. 0.3% of 94,000 active. AID 819;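 active = activation above 40%, about the mean plus 3 SD, also judged a hit on visual image review; inconclusive = activation above 40% but not a hit on visual review; inactive = activation not above 40% and no visual hit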;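 note: percent activation is computed from the nuclear over cytoplasmic p65 intensity ratio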
ERb SRC1 inh: blocks coactivator binding to human estrogen receptor beta. 1.3% of 86,000 active. inhibition, % at 25.6 µM. TR-FRET ER-beta LBD / SRC1-Cy5 peptide binding; receptor agonist-loaded with 1 µM estradiol;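 active = compounds whose percent inhibition of the receptor-coactivator binding signal exceeds about 50% in the single-dose screen, limit read from the data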;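 note: 0% = receptor plus peptide wells without compound and 100% = peptide-only wells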
Numbers without * were called inactive; ? = inconclusive; / = not tested or not shown; [ ] = another dose, or the depositor's remark.

SMILES | ERa SRC1 pot | ERa SRC1 inh | IL1B NFkB inh | HUVEC tox IL1B | NFkB transloc pot | ERb SRC1 inh
C=CCn1c(SCc2nc3ccccc3nc2C)nnc1-c1ccoc1C | 117.2 | 1.9 | -2.0 | -25.9 | 2.0 | 7.1
N#Cc1ccccc1Cn1c(=O)n(CCC(=O)NCc2ccco2)c(=O)c2ccccc21 | 127.6 | -8.8 | / | / | / | -3.5
Cc1sc2ncnc(NCc3ccco3)c2c1C | 61.4 | 58.1* | -0.4 | -11.6 | 0.4 | 53.6*
O=C(c1cccs1)N1CCN(S(=O)(=O)N2CCCCC2)CC1 | 101.8 | 3.3 | 6.7 | 92.4* | -6.7 | -2.5
Cc1ccc(CN2CCC(c3nc4ccc(Cl)cc4[nH]3)CC2)cc1 | / | / | 34.2* | 0.4 | -34.2 | /
CCC(C)C(NC(=O)c1ccccc1NC(=O)c1ccco1)C(=O)NC1CCCCC1 (stereo unspecified) | 86.9 | 56.3*[fluorescence artefact?] | / | / | / | 21.2
Clc1ccc2nc(C3CCN(Cc4ccccc4)CC3)[nH]c2c1 | / | / | 6.8 | 1.0 | -6.8 | /
Cc1ccccc1-c1nc(S(=O)(=O)c2ccc(Br)cc2)c(NCc2cccnc2)o1 | 100.9 | 4.0 | 11.4 | -12.8 | -11.4 | -14.2
O=c1[nH]c(=O)n(Cc2ccco2)c2c1C(C(F)(F)F)(C(F)(F)F)N=C(CCC1CCCCC1)N2 | 105.2 | 2.4 | 3.9 | -4.1 | -3.9 | 3.9
COCCCn1c(=N)c(C(N)=S)cc2c(=O)n3cccc(C)c3nc21 | 37.3 | 68.9*[fluorescence artefact?] | / | / | / | 34.7
Cc1cc(Cl)c(S(=O)(=O)N2CC(C)OC(C)C2)cc1OCC(N)=O (stereo unspecified) | 105.3 | 3.7 | 8.8 | -9.9 | -8.8 | -0.9
COc1ccc(N2Cc3cccc(C(=O)O)c3C2=O)cc1 | 35.6 | 64.1* | -3.5 | -50.6 | 3.5 | 64.9*
CCOC(=O)c1c(C)[nH]c(C)c1C(=O)CSc1nnc(-c2cc(OC)c(OC)c(OC)c2)o1 | 313.2* | -42.1 | 1.9 | 2.6 | -1.9 | -3.3
COc1ccc(C(=O)Nc2nc3c(s2)Cc2cc(OC)ccc2-3)cc1 | 7.4 | 95.2*[fluorescence artefact?] | 14.6 | -15.7 | -14.6 | 54.5*
Cn1c(C(=O)NCCCN2CCCC2=O)cc2c(=O)n3ccccc3nc21 | 111.2 | -3.6 | / | / | / | -3.3
N#Cc1ccccc1Cn1c(=O)n(Cc2ccc(C(=O)NCc3ccco3)cc2)c(=O)c2ccccc21 | 172.5 | 82.1*[fluorescence artefact?] | / | / | / | 48.2
COc1cccc(/C=N/n2c(SC)nnc2-c2ccccc2)c1OC | 105.3 | 21.8 | -1.8 | -39.8 | 1.8 | 8.0
O=C(CCc1ccccc1)Nc1nnc(-c2ccc3c(c2)CCCC3)o1 | 110.7 | 4.0 | 0.1 | -3.7 | -0.1 | 8.0
O=Cc1ccc2oc3nc4n(c(=O)c3c(=O)c2c1)CCCS4 | 152.8 | 65.9* | -1.5 | -8.2 | 1.5 | 57.5*
O=c1[nH]c(=O)n(Cc2ccco2)c2c1C(C(F)(F)F)(C(F)(F)F)N=C(CCc1ccccc1)N2 | 81.2 | 59.5*[fluorescence artefact?] | 11.8 | -10.9 | -11.8 | 24.6
Cc1nc(SCC(=O)NCc2ccco2)c2c(C)c(C)sc2n1 | 89.1 | 1.7 | 2.2 | -37.0 | -2.2 | 2.0
Cc1ccc(C2C(C#N)=C(N)Oc3c2sc2ccccc32)o1 (stereo unspecified) | 74.1 | 69.8*[fluorescence artefact?] | 0.5 | 8.7 | -0.5 | 69.8*[fluorescence artefact?]
COc1ccc(-c2nc(Cn3c(SCc4ccc(C)cc4)nc4ccncc43)c(C)o2)cc1OC | 217.1* | 41.5 | -23.1 | -46.3 | 23.1 | 35.6
CCC(=O)N1CCc2cc(S(=O)(=O)CCC(=O)Nc3c(C)n(C)n(-c4ccccc4)c3=O)ccc21 | 101.9 | -4.5 | -9.7 | -186.7 | 9.7 | -4.3
CCCCc1nc2sc3c(SCC(=O)NCc4ccco4)ncnc3c2c2c1CCC2 | 575.5*[fluorescence artefact?] | 34.4 | -4.4 | -0.7 | 4.4 | 42.6
SMILES | ERa SRC1 pot | ERa SRC1 inh | IL1B NFkB inh | HUVEC tox IL1B | NFkB transloc pot | ERb SRC1 inh
Cc1csc(NC(=O)CSc2nnc(-c3ccncc3)o2)n1 | 109.4 | -1.8 | 0.5 | -24.3 | -0.5 | -6.3
O=C(Cn1cccc1C(=O)c1ccccc1)NCc1ccccn1 | 110.9 | 2.5 | -10.7 | -12.8 | 10.7 | 0.5
CC(C)OC(=O)CSc1nnc(-c2ccc(C(C)(C)C)cc2)n1N | 111.1 | 97.8*[fluorescence artefact?] | -15.3 | -17.8 | 15.3 | -2.0
COC(=O)c1cc(=O)nc2sc(-c3ccccc3)nn12 | 77.6 | 1.2 | -19.8 | -17.1 | 19.8 | 0.0
COc1ccc([N+](=O)[O-])cc1C1NN=C(c2ccccc2O)S1 (stereo unspecified) | 108.5 | 37.3 | 33.0* | 3.7 | -33.0 | 14.9
COc1ccc2c(C(F)(F)F)cc(=O)oc2c1C | 103.3 | -3.9 | 4.5 | 5.1 | -4.5 | -11.5
COc1ccc(OCC(=O)Nc2ccc(NC(=O)c3ccco3)cc2)cc1 | 127.2 | -4.1 | -21.7 | -19.2 | 21.7 | 2.9
Cc1ccc2cc3cc(C(=O)NCCCN4CCCCCC4)oc3nc2c1 | 105.3 | 58.3*[fluorescence artefact?] | -3.2 | 6.9 | 3.2 | 26.1
CS(=O)(=O)c1ccc2nc(NC(=O)Cc3ccccc3)sc2c1 | 98.5 | 4.1 | / | / | / | 10.0
O=C(COc1ncnc2scc(-c3ccc(F)cc3)c12)NCc1ccco1 | 93.3 | -1.1 | 0.8 | 0.8 | -0.8 | 1.6
Cc1cc(N)n(-c2ccc3ccccc3c2)n1 | 102.6 | -6.3 | 8.7 | 19.0 | -8.7 | -6.5
Cc1cc(C)c(S(=O)(=O)N(CC(=O)N2CCOCC2)C2CCCCC2)c(C)c1 | 106.8 | -26.3 | 6.9 | 75.4* | -6.9 | -28.8
O=C(CN1CCN(C(=O)N2CCCCC2)CC1)Nc1ccc(F)cc1 | 103.0 | -2.5 | 9.9 | 18.3 | -9.9 | -3.6
Cc1ccc(S(=O)(=O)N2CCN(C(=O)CSc3ncc(C(F)(F)F)cc3Cl)CC2)cc1 | 94.3 | 69.0* | 6.1 | 17.3 | -6.1 | 0.5
O=C(c1ccsc1)N1CCN(C(=O)c2cccs2)CC1 | 137.9 | -1.1 | 0.8 | 78.4* | -0.8 | -4.2
Cc1ccc(NC(=O)c2ccc(OC(=O)c3ccco3)cc2)cc1 | 372.4*[fluorescence artefact?] | 32.0 | -2.3 | 4.0 | 2.3 | 21.4
CCN(CC)S(=O)(=O)c1cccc(-c2nnc(SCCCC(=O)c3ccccc3)o2)c1 | 103.4 | -21.7 | -16.3 | -16.6 | 16.3 | -13.9
Cn1c(=O)oc2cc(S(=O)(=O)N3CCCC(C(=O)NCCN4CCOCC4)C3)ccc21 (stereo unspecified) | 101.4 | -2.2 | -5.6 | -11.0 | 5.6 | -10.8
O=C(Cn1nnc(-c2ccccc2NC(=O)c2ccccc2F)n1)NCc1ccco1 | 136.4 | 29.2 | 1.3 | -1.5 | -1.3 | 13.6
COc1ccc(NC(=O)c2cc(OC)c(OC)c(OC)c2)cn1 | 110.2 | -24.5 | 47.8* | -35.6 | -47.8 | -21.2
